Test results from PubChem BioAssay AID1159580 (chemical genetic matrix, 2015).
The whole screen tested about 5,500 compounds, of which about 2,000 (36%) were called active. Another 18% or so got no clear call; they are omitted. Cut-off read from the data, not from the text of the source: active = normalized growth mostly below about 0.91 (no sharp cut-off); inconclusive = no clear call, values can overlap the other calls; inactive = mostly above about 0.92. This is one part of the list.

Experiment: chemical genetic growth profiling, strain panel (AID 1159580);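 note: tested at 20 µM; growth read once vehicle control cultures reached saturation at 30 °C; 1 = growth at the plate median or of vehicle wells; lower values mean less growth of the strain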
Conditions: growth OD
[1] = S. cerevisiae deletion strains, locus YAL013W, strain DEP1, hits give low values
[2] = S. cerevisiae deletion strains, locus YBR229C, strain ROT2, hits give low values
[3] = S. cerevisiae deletion strains, locus YDL101C, strain DUN1, hits give low values
[4] = S. cerevisiae deletion strains, locus YDR150W, strain NUM1, hits give low values
[5] = S. cerevisiae deletion strains, locus YEL061C, strain CIN8, hits give low values
[6] = S. cerevisiae deletion strains, locus YGR078C, strain PAC10, hits give low values
[7] = S. cerevisiae deletion strains, locus YHR030C, strain SLT2, hits give low values
[8] = S. cerevisiae deletion strains, locus YHR087W, strain rtc3, hits give low values
[9] = S. cerevisiae deletion strains, locus YJR043C, strain POL32, hits give low values
[10] = S. cerevisiae deletion strains, locus YJR075W, strain HOC1, hits give low values
[11] = S. cerevisiae deletion strains, locus YKL190W, strain CNB1, hits give low values
[12] = S. cerevisiae deletion strains, locus YLR039C, strain RIC1, hits give low values
[13] = S. cerevisiae deletion strains, locus YLR058C, strain SHM2 (second series), hits give low values
[14] = S. cerevisiae deletion strains, locus YLR085C, strain ARP6, hits give low values
[15] = S. cerevisiae deletion strains, locus YLR262C, strain YPT6, hits give low values
[16] = S. cerevisiae deletion strains, locus YML094W, strain GIM5, hits give low values
[17] = S. cerevisiae deletion strains, locus YMR219W, strain ESC1, hits give low values
[18] = S. cerevisiae deletion strains, locus YMR263W, strain SAP30, hits give low values
[19] = S. cerevisiae deletion strains, locus YNL153C, strain GIM3, hits give low values
[20] = S. cerevisiae deletion strains, locus YNL298W, strain CLA4 (second series), hits give low values
[21] = S. cerevisiae deletion strains, locus YNL322C, strain KRE1, hits give low values
[22] = S. cerevisiae deletion strains, locus YNR030W, strain Alg12, hits give low values
[23] = S. cerevisiae deletion strains, locus YPL055C, strain LGE1, hits give low values
[24] = S. cerevisiae deletion strains, locus YPL241C, strain CIN2, hits give low values
[25] = S. cerevisiae deletion strains, locus YPR135W, strain CTF4, hits give low values
[26] = S. cerevisiae strains, strain wild type, hits give low values
[27] = S. cerevisiae deletion strains, locus YAR019C, strain CDC15, hits give low values
[28] = S. cerevisiae deletion strains, locus YBL105C, strain PKC1, hits give low values
[29] = S. cerevisiae deletion strains, locus YBR135W, strain CKS1, hits give low values
[30] = S. cerevisiae deletion strains, locus YBR136W, strain MEC1, hits give low values
[31] = S. cerevisiae deletion strains, locus YBR160W, strain CDC28, hits give low values
[32] = S. cerevisiae deletion strains, locus YDL017W, strain CDC7, hits give low values
[33] = S. cerevisiae deletion strains, locus YDL028C, strain MPS1, hits give low values
[34] = S. cerevisiae deletion strains, locus YDL108W, strain KIN28, hits give low values
[35] = S. cerevisiae deletion strains, locus YDL132W, strain cdc53, hits give low values
[36] = S. cerevisiae deletion strains, locus YDL214C, strain PRR2, hits give low values
[37] = S. cerevisiae deletion strains, locus YDR052C, strain DBF4, hits give low values
[38] = S. cerevisiae deletion strains, locus YDR054C, strain cdc34, hits give low values
[39] = S. cerevisiae deletion strains, locus YDR226W, strain ADK1, hits give low values
[40] = S. cerevisiae deletion strains, locus YDR477W, strain SNF1, hits give low values
[41] = S. cerevisiae deletion strains, locus YER123W, strain YCK3, hits give low values
[42] = S. cerevisiae deletion strains, locus YER133W, strain GLC7, hits give low values
[43] = S. cerevisiae deletion strains, locus YFL009W, strain cdc4, hits give low values
[44] = S. cerevisiae deletion strains, locus YFL029C, strain CAK1, hits give low values
[45] = S. cerevisiae deletion strains, locus YFR003C, strain YPI1, hits give low values
[46] = S. cerevisiae deletion strains, locus YFR019W, strain FAB1, hits give low values
[47] = S. cerevisiae deletion strains, locus YFR028C, strain CDC14, hits give low values
[48] = S. cerevisiae deletion strains, locus YGR040W, strain KSS1, hits give low values
[49] = S. cerevisiae deletion strains, locus YGR052W, strain FMP48, hits give low values
[50] = S. cerevisiae deletion strains, locus YGR092W, strain DBF2, hits give low values
[51] = S. cerevisiae deletion strains, locus YHR079C, strain IRE1, hits give low values
[52] = S. cerevisiae deletion strains, locus YHR082C, strain KSP1, hits give low values
[53] = S. cerevisiae deletion strains, locus YHR205W, strain SCH9, hits give low values
[54] = S. cerevisiae deletion strains, locus YIL147C, strain SLN1, hits give low values
[55] = S. cerevisiae deletion strains, locus YJL095W, strain BCK1, hits give low values
[56] = S. cerevisiae deletion strains, locus YJL157C, strain FAR1, hits give low values
[57] = S. cerevisiae deletion strains, locus YJR016C, strain ILV3, hits give low values
[58] = S. cerevisiae deletion strains, locus YJR066W, strain TOR1 (second series), hits give low values
[59] = S. cerevisiae deletion strains, locus YJR066W, strain TOR1, hits give low values
[60] = S. cerevisiae deletion strains, locus YKL048C, strain ELM1, hits give low values
[61] = S. cerevisiae deletion strains, locus YKL067W, strain YNK1, hits give low values
[62] = S. cerevisiae deletion strains, locus YKL101W, strain HSL1, hits give low values
[63] = S. cerevisiae deletion strains, locus YKL193C, strain SDS22, hits give low values
[64] = S. cerevisiae deletion strains, locus YKL203C, strain TOR2, hits give low values
[65] = S. cerevisiae deletion strains, locus YLR113W, strain HOG1, hits give low values
[66] = S. cerevisiae deletion strains, locus YLR133W, strain CKI1, hits give low values
[67] = S. cerevisiae deletion strains, locus YLR403W, strain SFP1, hits give low values
[68] = S. cerevisiae deletion strains, locus YML070W, strain DAK1, hits give low values
[69] = S. cerevisiae deletion strains, locus YMR001C, strain CDC5, hits give low values
[70] = S. cerevisiae deletion strains, locus YMR205C, strain PFK2 (second series), hits give low values
[71] = S. cerevisiae deletion strains, locus YMR277W, strain FCP1, hits give low values
[72] = S. cerevisiae deletion strains, locus YNL006W, strain LST8, hits give low values
[73] = S. cerevisiae deletion strains, locus YNL020C, strain ARK1, hits give low values
[74] = S. cerevisiae deletion strains, locus YNL161W, strain CBK1, hits give low values
[75] = S. cerevisiae deletion strains, locus YNL183C, strain NPR1, hits give low values
[76] = S. cerevisiae deletion strains, locus YNL207W, strain RIO2, hits give low values
[77] = S. cerevisiae deletion strains, locus YNL222W, strain SSU72, hits give low values
[78] = S. cerevisiae deletion strains, locus YNL307C, strain MCK1 (second series), hits give low values
[79] = S. cerevisiae deletion strains, locus YOL078W, strain AVO1, hits give low values
[80] = S. cerevisiae deletion strains, locus YOL136C, strain PFK27, hits give low values
[81] = S. cerevisiae deletion strains, locus YOR061W, strain CKA2, hits give low values
[82] = S. cerevisiae deletion strains, locus YOR119C, strain RIO1, hits give low values
[83] = S. cerevisiae deletion strains, locus YOR231W, strain MKK1, hits give low values
[84] = S. cerevisiae deletion strains, locus YOR329C, strain SCD5, hits give low values
[85] = S. cerevisiae deletion strains, locus YPL031C, strain PHO85, hits give low values
[86] = S. cerevisiae deletion strains, locus YPL153C, strain RAD53, hits give low values
[87] = S. cerevisiae deletion strains, locus YPL204W, strain HRR25, hits give low values
[88] = S. cerevisiae deletion strains, locus YPL209C, strain IPL1, hits give low values
[89] = S. cerevisiae deletion strains, locus YPL256C, strain CLN2, hits give low values
[90] = S. cerevisiae deletion strains, locus YPR025C, strain CCL1, hits give low values
[91] = S. cerevisiae deletion strains, locus YPR106W, strain ISR1, hits give low values
[92] = S. cerevisiae deletion strains, strain TSCII, hits give low values

Measured: normalized growth

Cc1ccc(-n2nc(-c3ccc(OC(F)(F)F)cc3)cc2NC(=O)Nc2ccc(OC(F)(F)F)cc2)cc1C
inactive: [1] 1 | [2] 1.02 | [3] 1.01 | [4] 1.02 | [5] 1.01 | [6] 1.04 | [7] 1.09 | [8] 1.01 | [9] 1.02 | [10] 1.03 | [11] 1.02 | [12] 1.08 | [13] 1.02 | [14] 1.17 | [15] 1.05 | [16] 1.02 | [17] 1.02 | [18] 1.05 | [19] 0.996 | [20] 1.05 | [21] 1 | [22] 1.01 | [23] 1.06 | [24] 1.08 | [25] 0.996 | [26] 1.02

Nc1cc(-c2ccc(OC(F)(F)F)cc2)nn1-c1ccc(Cl)c(Cl)c1
inactive: [27] 0.979 | [28] 1.01 | [29] 0.981 | [30] 1.02 | [31] 0.983 | [32] 0.994 | [33] 1.01 | [3] 1 | [34] 1.01 | [35] 0.971 | [37] 0.985 | [38] 0.904 | [39] 0.983 | [43] 1.01 | [44] 0.969 | [45] 1 | [47] 1 | [53] 0.635 | [54] 1 | [57] 1 | [59] 0.669 | [63] 0.982 | [67] 0.676 | [69] 0.999 | [71] 0.993 | [72] 1 | [74] 0.992 | [76] 0.989 | [77] 0.99 | [79] 1 | [84] 1.01 | [88] 0.966 | [90] 0.975 | [92] 1.01
active: [36] 0.565 | [40] 0.487 | [41] 0.249 | [42] 0.577 | [46] 0.574 | [48] 0.488 | [49] 0.446 | [50] 0.388 | [7] 0.317 | [51] 0.448 | [52] 0.521 | [55] 0.254 | [56] 0.706 | [58] 0.589 | [60] 0.752 | [61] 0.597 | [62] 0.268 | [64] 0.454 | [65] 0.317 | [66] 0.644 | [68] 0.439 | [70] 0.605 | [73] 0.53 | [75] 0.378 | [78] 0.335 | [80] 0.672 | [81] 0.355 | [82] 0.528 | [83] 0.349 | [85] 0.29 | [86] 0.193 | [87] 0.285 | [89] 0.604 | [91] 0.643

CCOC(=O)NC(=S)NC12CC3CC(CC(C3)C1)C2
inactive: [27] 0.978 | [28] 0.983 | [29] 0.977 | [30] 0.962 | [31] 0.984 | [32] 0.982 | [33] 0.978 | [3] 0.979 | [34] 0.957 | [35] 0.971 | [36] 0.875 | [37] 0.993 | [38] 0.967 | [39] 0.975 | [40] 0.894 | [41] 0.827 | [42] 0.86 | [43] 0.972 | [44] 0.974 | [45] 0.981 | [46] 0.955 | [47] 0.97 | [48] 0.872 | [49] 0.947 | [50] 0.787 | [7] 0.897 | [51] 0.915 | [52] 0.946 | [53] 0.965 | [54] 0.981 | [55] 0.964 | S. cerevisiae deletion strains, locus YJL128C, strain PBS2, hits give low values 0.953 | [56] 0.865 | [57] 0.985 | [58] 0.789 | [59] 0.903 | [60] 0.968 | [61] 0.896 | [62] 0.923 | [63] 0.982 | [64] 0.958 | [65] 0.926 | [66] 0.934 | [67] 0.851 | [68] 0.878 | [69] 0.973 | [70] 0.917 | [71] 0.977 | [72] 0.971 | [73] 0.901 | [74] 0.987 | [75] 0.939 | [76] 0.97 | [77] 0.982 | [78] 0.881 | [79] 0.972 | [80] 0.898 | [81] 0.845 | [82] 0.934 | [83] 0.926 | [84] 0.984 | [85] 0.87 | [86] 0.863 | [87] 0.876 | [88] 0.981 | [89] 1 | [90] 0.982 | [91] 0.992 | S. cerevisiae deletion strains, locus YPR111W, strain DBF20, hits give low values 0.996 | S. cerevisiae deletion strains, strain NNK1, hits give low values 0.988 | [92] 0.971

CCOC(=O)c1cc(-c2ccc(N)cc2)oc1C
inactive: [1] 0.943 | [2] 0.95 | [3] 0.927 | S. cerevisiae deletion strains, locus YDL134C, strain PPH21, hits give low values 0.939 | [4] 0.822 | [6] 0.942 | S. cerevisiae deletion strains, locus YGR229C, strain SMI1, hits give low values 0.964 | [8] 0.96 | [9] 0.952 | [10] 0.963 | [13] 0.961 | [17] 0.959 | [18] 0.889 | [21] 0.973 | [26] 0.923
active: S. cerevisiae deletion strains, locus YCL061C, strain MRC1, hits give low values 0.891 | [5] 0.59 | [7] 0.351 | [11] 0.869 | [12] 0.414 | [14] 0.458 | [15] 0.385 | [16] 0.806 | S. cerevisiae deletion strains, locus YMR307W, strain GAS1, hits give low values 0.548 | [19] 0.66 | [20] 0.783 | [22] 0.885 | [23] 0.749 | [24] 0.483 | [25] 0.611
